PostGolgi ctrl: growth inhibition of yeast control strain, primary screen, counter-screen for post-Golgi transport modulator project. inhibition, % at 10 µM. 98,000 tested, 5% active. AID 738, 2007. efflux-deficient yeast background strain, growth absorbance A615, 16 h
PostGolgi yeast: phenotypic screen on post-Golgi transport, primary screen. post-Golgi transport phenotypic cell assay. 98,000 tested, 0.9% active. AID 739, 2007. inhibition, % at 10 µM;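 also: yeast cells grown in 1536-well plates; yeast grown about 18 h at 30C before absorbance read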
CYP2C9 activ: human CYP2C9 activators, primary screen, biochemical, luminescence; recombinant CYP2C9, luciferin-H conversion; hits give high values; factor 1 = untreated enzyme, 0 = blocked; activation factor at 5 µM; 96,000 tested, 1.4% active; AID 1024, 2008;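 active = activation factor of 2 or more for CYP2C9 at a 5 µM dose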
Target sequence (P11712 whole entry, looked up): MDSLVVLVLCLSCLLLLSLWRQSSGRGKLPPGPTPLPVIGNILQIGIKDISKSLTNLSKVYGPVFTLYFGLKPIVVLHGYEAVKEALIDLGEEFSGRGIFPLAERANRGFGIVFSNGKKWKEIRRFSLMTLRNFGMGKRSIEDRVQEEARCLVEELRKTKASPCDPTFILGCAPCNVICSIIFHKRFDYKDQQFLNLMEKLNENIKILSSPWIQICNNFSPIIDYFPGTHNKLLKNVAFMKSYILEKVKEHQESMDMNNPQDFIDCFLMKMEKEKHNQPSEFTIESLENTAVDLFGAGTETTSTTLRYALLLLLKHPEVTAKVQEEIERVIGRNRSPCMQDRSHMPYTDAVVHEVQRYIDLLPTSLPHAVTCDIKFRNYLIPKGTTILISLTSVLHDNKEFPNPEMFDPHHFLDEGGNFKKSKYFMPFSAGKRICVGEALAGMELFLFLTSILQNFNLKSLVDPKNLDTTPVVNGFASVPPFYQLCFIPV
CYP2C19 inh: blockers of cytochrome P450 2C19 activity – biochemical, luminescence, ADME assay, primary screen. inhibition, % at 5 µM. CYP2C19 Supersomes, luciferin-H EGE luminescence, 30 min. AID 778, 2007. 96,000 tested, 21% active. P33261;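 active = CYP2C19 inhibition above a set limit at 5 µM in the primary screen, cut at about 50% in these data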
CYP2C9 inh: blockers of cytochrome P450 2C9 activity – biochemical, luminescence, ADME assay, primary screen; inhibition, % at 5 µM; CYP2C9 Supersomes, luciferin-H conversion; AID 777, 2007; 96,000 tested, 20% active;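 active = blocking of liver enzyme CYP2C9 beyond about 50% at 5 µM, limit read from the data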
CYP2C19 activ: human CYP2C19 activators, primary screen, biochemical, luminescence | Cytochrome P450 2C19 (Homo sapiens), P33261 | recombinant CYP2C19, luciferin-H EGE luminescence; hits give high values; 0 = fully inhibited enzyme, 1 = untreated enzyme | activation factor at 5 µM | 96,000 tested, under 10 active | AID 1025, 2008;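 active = activation factor of at least 2 at 5 µM in the primary screen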
Hits are given with their value. Shown are actives, neighbours in structure and some others; about 32% of the full set was active somewhere. Rule as the data show it, unless noted: active = inhibition above about 30%; inactive = the rest.

Screening O=C(Nc1nncs1)c1ccc(S(=O)(=O)c2ccccc2)cc1 returned PostGolgi ctrl inactive, PostGolgi yeast inactive, CYP2C9 activ inactive, CYP2C19 inh inactive, CYP2C9 inh 60 and CYP2C19 activ inactive.
`C/C(N)=C(/C#N)C(=O)CSc1nnnn1-c1ccc(C)cc1` gave PostGolgi ctrl inactive, PostGolgi yeast inactive, CYP2C9 activ inactive, CYP2C19 inh 52, CYP2C9 inh inactive and CYP2C19 activ inactive.
COc1ccc(O)c(C(=O)c2cc(C#N)c(=O)n(CC3CCCO3)c2)c1 (stereo not given) was read as PostGolgi ctrl inactive, PostGolgi yeast inactive, CYP2C9 activ inactive, CYP2C19 inh inactive, CYP2C9 inh inactive and CYP2C19 activ inactive.
`CC(C)(C)c1ccc(S(=O)(=O)Nc2cccnc2)cc1` gave PostGolgi ctrl 30, PostGolgi yeast inactive, CYP2C9 activ inactive, CYP2C19 inh 62, CYP2C9 inh inactive and CYP2C19 activ inactive.
COC(=O)C1=C(C(=O)OC)SC2(S1)C(C(=O)OC)=C(C(=O)OC)SC1=C2c2cc(C)cc(C)c2NC1(C)C was read as PostGolgi ctrl inactive, PostGolgi yeast inactive, CYP2C9 activ inactive, CYP2C19 inh 67, CYP2C9 inh 79 and CYP2C19 activ inactive.
For O=C(O)c1cc(S(=O)(=O)N2CCOCC2)c(Sc2ccccn2)cc1Sc1ccccn1 the results were PostGolgi ctrl inactive, PostGolgi yeast inactive, CYP2C9 activ inactive, CYP2C19 inh inactive, CYP2C9 inh inactive and CYP2C19 activ inactive.
`O=C(OCCCc1ccncc1)c1ccc(S(=O)(=O)N2CCOCC2)cc1` gave PostGolgi ctrl inactive, PostGolgi yeast inactive, CYP2C9 activ inactive, CYP2C19 inh 95.5, CYP2C9 inh 97.2 and CYP2C19 activ inactive.
Screening CCC(=O)N(C)/C=C1\Sc2ccccc2C1=O returned PostGolgi ctrl inactive, PostGolgi yeast inactive, CYP2C9 activ inactive, CYP2C19 inh inactive, CYP2C9 inh inactive and CYP2C19 activ inactive.
Screening CC1(C)CC(=O)C(C=NCCCN2CCCC2=O)=C(O)C1 returned PostGolgi ctrl inactive, PostGolgi yeast inactive, CYP2C9 activ inactive, CYP2C19 inh inactive, CYP2C9 inh inactive and CYP2C19 activ inactive.
`CCC(=O)N[C@@H]1CC(C(C)(C)NC(=O)CC)CC=C1C` (stereo not given in full) gave PostGolgi ctrl inactive, PostGolgi yeast inactive, CYP2C9 activ inactive, CYP2C19 inh inactive, CYP2C9 inh inactive and CYP2C19 activ inactive.
Screening COc1ccc(S(=O)(=O)Nc2nc3ccccc3s2)cc1 returned PostGolgi ctrl inactive, PostGolgi yeast inactive, CYP2C9 activ inactive, CYP2C19 inh inactive, CYP2C9 inh 50 and CYP2C19 activ inactive.
Screening Cc1csc(NC(=O)c2cccn2C)n1 returned PostGolgi ctrl 31, PostGolgi yeast inactive, CYP2C9 activ inactive, CYP2C19 inh inactive, CYP2C9 inh inactive and CYP2C19 activ inactive.
For COC(=O)CCC(NC(=O)c1cc(-c2ccc3c(c2)OCCO3)oc1C)C(=O)OC (stereo not given) the results were PostGolgi ctrl inactive, PostGolgi yeast inactive, CYP2C9 activ inactive, CYP2C19 inh 52, CYP2C9 inh inactive and CYP2C19 activ inactive.
Screening CS(=O)(=O)N1CCN(Cc2ccc(C(F)(F)F)cc2)CC1 returned PostGolgi ctrl inactive, PostGolgi yeast inactive, CYP2C9 activ inactive, CYP2C19 inh inactive, CYP2C9 inh inactive and CYP2C19 activ inactive.
For CCSc1ccccc1C(=O)Nc1cccnc1 the results were PostGolgi ctrl inactive and PostGolgi yeast inactive.
For CCOC(=O)C1C(=O)C=C(C)C(C(=O)OCC)C1c1ccc(OC)cc1 (stereo not given) the results were PostGolgi ctrl inactive, PostGolgi yeast inactive, CYP2C9 activ inactive, CYP2C19 inh 73, CYP2C9 inh inactive and CYP2C19 activ inactive.
For COc1ccccc1N1CCN(C(c2cccs2)c2nnnn2C2CCCC2)CC1 (stereo not given) the results were PostGolgi ctrl inactive, PostGolgi yeast inactive, CYP2C9 activ inactive, CYP2C19 inh 94, CYP2C9 inh 88 and CYP2C19 activ inactive.
CC(=O)NCc1ccc(-c2csc(N)n2)s1 was read as PostGolgi ctrl inactive, PostGolgi yeast inactive, CYP2C9 activ inactive, CYP2C19 inh inactive, CYP2C9 inh inactive and CYP2C19 activ inactive.
Screening CCOc1ccc2nc(NC(=O)CSc3nc4c(c(=O)n(C)c(=O)n4C)n3C(C)C)sc2c1 returned PostGolgi ctrl inactive, PostGolgi yeast inactive, CYP2C9 activ inactive, CYP2C19 inh inactive, CYP2C9 inh inactive and CYP2C19 activ inactive.
For O=C(c1csc2c1CCCC2)N1CCN(c2ncccn2)CC1 the results were PostGolgi ctrl inactive, PostGolgi yeast inactive, CYP2C9 activ inactive, CYP2C19 inh 65.1, CYP2C9 inh 82.1 and CYP2C19 activ inactive.
For CN(C)C(=O)CSc1nnc(-c2cccnc2)n1-c1ccccc1 the results were PostGolgi ctrl inactive, PostGolgi yeast inactive, CYP2C9 activ inactive, CYP2C19 inh inactive, CYP2C9 inh inactive and CYP2C19 activ inactive.
Screening Cc1cc(O)c(NC(=O)c2ccco2)cc1C returned PostGolgi ctrl inactive, PostGolgi yeast inactive, CYP2C9 activ inactive, CYP2C19 inh inactive, CYP2C9 inh inactive and CYP2C19 activ inactive.
For COc1ccc(CCn2c(-c3ccco3)nc3ccccc3c2=O)cc1OC the results were PostGolgi ctrl inactive, PostGolgi yeast inactive, CYP2C9 activ inactive, CYP2C19 inh 95, CYP2C9 inh inactive and CYP2C19 activ inactive.
`COc1ccc(-n2nc(C(=O)Nc3ccc4c(c3)OCO4)c3ccccc3c2=O)cc1` gave PostGolgi ctrl inactive, PostGolgi yeast inactive, CYP2C9 activ inactive, CYP2C19 inh inactive, CYP2C9 inh 79 and CYP2C19 activ inactive.
Screening CCC12CC3CC(C1)CC(C(=O)Nc1nn[nH]n1)(C3)C2 returned PostGolgi ctrl inactive, PostGolgi yeast inactive, CYP2C9 activ inactive, CYP2C19 inh inactive, CYP2C9 inh inactive and CYP2C19 activ inactive.
Screening COc1ccc(C(=O)Nc2cc(C(=O)c3ccccc3)c(C)oc2=O)cc1 returned PostGolgi ctrl inactive, PostGolgi yeast inactive, CYP2C9 activ inactive, CYP2C19 inh inactive, CYP2C9 inh inactive and CYP2C19 activ inactive.
`COc1ccccc1NC(=O)N(Cc1ccccc1)c1ccccn1` gave PostGolgi ctrl 45, PostGolgi yeast inactive, CYP2C9 activ inactive, CYP2C19 inh inactive, CYP2C9 inh inactive and CYP2C19 activ inactive.
For O=C(CCCSc1nc2ccccc2[nH]1)N1CCN(c2ccc([N+](=O)[O-])cc2)CC1 the results were PostGolgi ctrl 32, PostGolgi yeast inactive, CYP2C9 activ inactive, CYP2C19 inh inactive, CYP2C9 inh inactive and CYP2C19 activ inactive.

Screening data from PubChem BioAssay.
